Bioassay records as filed in PubChem.
GLA inh pH 4.5: alpha-galactosidase A (human) inhibition, pH 4.5; purified enzyme, 4-MU-alpha-Gal fluorescence, pH 4.5; activity change, negative = inhibition, % at 105 µM; 230,000 tested, under 10 active; AID 1467;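 further: 0% = full activity with enzyme and -100% = basal without enzyme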
HttQ103 aggreg: inhibitors of mutant huntingtin aggregate formation in PC12 cells. PC12 HttQ103-GFP aggregates, Acumen cytometry, 40 h. Potency, µM (doses to about 46.1 µM), without a hit: at the highest dose activity change, negative = inhibition, most hits filed as inhibitors. hit rate 1.1% among 220,000. AID 1688; further: potency means the concentration at half of the fitted maximal effect; on the % scale 0 is the no-effect control and ±100 the full control effect; nearly all actives have a fitted effect of over 60% in size
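Multiplexed with ATP-based cell death, this channel scores GFP aggregates in PC12 cells expressing inducible HTTex1-Q103-GFP. Induction used 100 nM tebufenozide; compounds were tested in concentration series.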
ERK EGF inh: blocks ERK signaling stimulated by EGF. HEK293-V1b, EGF-stimulated phospho-ERK AlphaScreen. Potency, µM (highest dose often 11.5 µM), inactives show top-dose activity change, negative = inhibition, most hits filed as inhibitors. hit rate 0.41% among 130,000. AID 1454;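 further: potency means the concentration at half of the fitted maximal effect; plate controls were stimulated vehicle wells for no effect and unstimulated vehicle basal for full effect; nearly all actives have a fitted effect of over 55% in size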
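Stably V1b-transfected HEK293 cells; 30 min compound, then EGF 25 nM final for 5 min at 37C; 10 min lysis; phospho-ERK by AlphaScreen after 5 hr beads at room temperature.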
aGal spleen mod: inhibits or activates alpha-galactosidase in human spleen homogenate | P06280 | human spleen homogenate, 4MU-alpha-Gal fluorescence, 40 min | Potency, µM (highest dose often 80 µM), for the others: at the highest dose activity change, negative = inhibition, usual class: inhibitors | hit rate 0.008% among 240,000;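 further: potency means the concentration at half of the fitted maximal effect; 0% = enzyme with vehicle and -100% = no enzyme basal signal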
Target sequence (P06280 32-429 limits assumed): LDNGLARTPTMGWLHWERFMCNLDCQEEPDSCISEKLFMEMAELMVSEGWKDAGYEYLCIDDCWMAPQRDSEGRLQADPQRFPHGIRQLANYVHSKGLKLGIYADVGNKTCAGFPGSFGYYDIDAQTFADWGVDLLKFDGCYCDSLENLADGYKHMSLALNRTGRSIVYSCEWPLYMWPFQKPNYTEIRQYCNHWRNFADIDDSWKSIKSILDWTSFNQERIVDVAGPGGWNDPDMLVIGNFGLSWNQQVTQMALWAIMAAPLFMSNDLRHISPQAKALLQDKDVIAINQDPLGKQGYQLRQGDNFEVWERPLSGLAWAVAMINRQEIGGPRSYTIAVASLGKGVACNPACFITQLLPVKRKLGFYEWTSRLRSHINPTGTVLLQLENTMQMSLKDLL
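qHTS titration in buffer at pH 5.0. Alpha-galactosidase activity in spleen homogenate was measured via 4-methylumbelliferone release from 1 mM fluorogenic substrate after 40 min at 37C and a pH 10 stop. AC50 came from Hill fits of control-normalized data.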
HTT cytoprotect: protects HTT-Q103 PC12 cells, measured by ATP; hit rate 0.14% among 230,000; PC12 HTT-Q103 induced, cytoprotection, ATP luminescence, 40 h; AID 1471; Potency, µM (doses to about 56.4 µM), for the others: cytoprotection (ATP increase), usual class: activators; further: potency means the concentration at half of the fitted maximal effect; % of control where 0% means no effect; nearly all actives have a fitted effect of over 45% in size
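Compounds added alongside 100 nM tebufenozide, which induces toxic Q103 huntingtin exon 1-GFP in stable PC12 cells; surviving cells quantified by luminescent ATP measurement. Medium: phenol red-free DMEM, 5% equine and 5% calf serum.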
ERK pERK EGF: confirmation of ERK pathway inhibitors under EGF stimulation | shares compounds with ERK EGF inh | HEK293 EGF-stimulated ERK phosphorylation, AlphaScreen | Potency, µM (series often up to 57.5 µM), without a hit: top-dose activity change, negative = inhibition, most hits filed as inhibitors | hit rate 60% among 60
cRaf kinase inh: c-Raf inhibition, ERK pathway follow-up; shares compounds with ERK EGF inh; c-Raf kinase inhibition, homogeneous biochemical assay; activity change, negative = inhibition, % at 76.9 µM; 70 tested, under 10 active
MEK1 kinase inh: ERK pathway inhibitors follow-up: human MEK1 kinase inhibition; shares compounds with ERK EGF inh; homogeneous MEK kinase activity assay, ERK pathway; Potency, µM (series often up to 76.9 µM), without a hit: at the top dose activity change, negative = inhibition, most hits filed as inhibitors; 70 tested, under 10 active; AID 1732
* = called active by the depositor; ? = inconclusive; / = no result given; ! = a repeat was not active; [ ] = dose if it differs, or a comment. Rows were chosen to be rich in hits. Some 1.2% of all compounds tested hit in one or more screens of this group. The call rests on the fitted dose curve; in most records, active means well fitted curve in the direction sought with a large enough effect; inconclusive means small, poorly fitted or top-dose-only effect, or another doubt; inactive means no such curve, though single readings can be large; an effect the other way counts as inactive or inconclusive.

SMILES	GLA inh pH 4.5	HttQ103 aggreg	ERK EGF inh	aGal spleen mod	HTT cytoprotect	others
CCC(=NCCc1c[nH]c2ccccc12)c1c(O)n(C)c(=O)n(C)c1=O	2	7.9µM*	/	-9%	-28%
O=c1[nH]c(=O)n(Cl)c(=O)n1Cl	/	2%	/	/	14µM*
CCOc1cc(-c2c(C#N)c(=O)[nH]c3c2c(C)nn3-c2ccc(F)cc2)ccc1O	5	13µM*	/	-3%	1%
CN[C@@H]1C[C@@]2(C)O[C@@H]([C@@H]1OC)n1c3ccccc3c3c4c(c5c6ccccc6n2c5c31)C(=O)NC4	/	/	/	5%	-196%
N[C@]1(C(=O)O)CC[C@@H](C(=O)O)C1	/	/	/	/	-7%[1.9 µM]
COc1cccc2c1C(=O)c1c(O)c3c(c(O)c1C2=O)C[C@@](O)(C(=O)CO)C[C@@H]3O[C@H]1C[C@H](N)[C@H](OC2CCCCO2)[C@H](C)O1 (stereo partly drawn)	/	4µM*	/	/	-80%
C[C@]1(C(=O)O)[C@@H]2CC[C@@H](O2)[C@@]1(C)C(=O)O	/	/	/	/	-70%[1.9 µM]
C[C@H]1CC[C@@H]2[C@@H](C)[C@H]3[C@H](C[C@H]4[C@@H]5CC=C6CC(O[C@@H]7O[C@H](CO)[C@H](O)[C@H](O[C@@H]8O[C@H](CO)[C@@H](O)[C@H](O)[C@H]8O)[C@H]7O[C@H]7O[C@@H](C)[C@H](O)[C@@H](O)[C@H]7O)CC[C@]6(C)[C@H]5CC[C@]34C)N2C1 (stereo partly drawn)	/	22µM*	/	3%	-102%
N[C@H](Cc1ccc(N(CCCl)CCCl)cc1)C(=O)O	/	/	/	/	-32%[1.9 µM]
CCN1C(=O)NC(=O)/C(=C/c2cc(C)n(-c3sc(C)c(C)c3C#N)c2C)C1=O	-6	4%	?	5%	-16%[10 µM]	ERK pERK EGF=-4%;cRaf kinase inh=-9;MEK1 kinase inh=?
C[C@]12CC[C@H](O)C[C@@H]1CC[C@H]1[C@H]2CC[C@]2(C)[C@H](C(=O)CO)CC[C@@H]12	/	/	/	/	5%[1.9 µM]
c1ccc2c(c1)OC[C@@H](C1=NCCN1)O2	2	/	2%	7%	5µM*!
CCN(CC)c1ncnc2c1ncn2[C@@H]1O[C@@H](COP(=O)(O)OP(=O)(O)C(Br)(Br)P(=O)(O)O)[C@H](O)[C@@H]1O	/	/	/	/	2%[1.9 µM]
N=c1c2c(n(Cc3ccc(Cl)cc3Cl)c3c1CCC3)CCCC2	6	6.3µM*	/	6%	-49%
C/C=C1\C[C@H](C)[C@](O)(CO)C(=O)OCC2=CCN3CC[C@@H](OC1=O)[C@@H]23	/	/	/	/	-2%
CC(C)(C)NCC1(CO)SC(N)=NC1=O (stereo not drawn)	3	22µM*	/	-2%	-83%
CCn1nc(-c2cccs2)nc2c(=O)n(C)c(=O)nc1-2	-1	18µM*	/	3%	-92%[10 µM]	cRaf kinase inh=?;MEK1 kinase inh=0.89µM*
CC1=C2[C@@H]3OC(=O)[C@H](C)[C@H]3CC[C@@]2(C)C=CC1=O	/	/	/	/	-1%
Cc1ccc(/C=C2\C(=O)NC(=S)N(c3ccccc3F)C2=O)s1	3	0%	20µM*	-4%	-11%[10 µM]
CC1CCC2C(C)C(=O)OC3O[C@]4(C)CCC1[C@@]32OO4 (stereo partly drawn)	/	/	/	2%	/
CCC(=NCCOc1ccc(Cl)cc1)c1c(O)n(C)c(=O)n(C)c1=O	-7	11µM*	/	-3%	-23%
